Laboratory results taken from the supplement of paper PMC11219838.
Values without a mark were called inactive.

Key:
Ditylenchus dipsaci = assay: proportion of mobile D. dipsaci (mixed stage) relative to DMSO control (fraction of DMSO control); higher = more viable, less nematicidal, active = 0.86 or less; extreme values may be limits of the assay; conditions: 60 µM; 5 days; temperature: 20 °C
How it was run: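 Mobility values are relative to DMSO controls and are averages of two biological replicates. For each well of a 96-well plate, about 20 D. dipsaci worms, grown on pea plants in Gamborg B-5 agar and funnel-extracted into water, were dispensed in distilled water. Plates received pinned compound at 60 µM final with 0.6% v/v DMSO and were sealed and shaken at 200 rpm for 5 days at 20 °C before 2 µL 1 M NaOH was added and mobile worms were scored by microscope.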

[1] = test system: Caenorhabditis elegans dauer (daf-2(e1370)); assay: proportion of mobile C. elegans dauer larvae relative to DMSO control (fraction of DMSO control); higher = more viable, less nematicidal, active = 0.63 or less; extreme values may be limits of the assay; conditions: 60 µM; 5 days; temperature: 20 °C
How it was run: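 The proportion of mobile worms, relative to DMSO wells, was scored by dissection microscope and averaged over two biological replicates. Worms were C. elegans dauers, about 20 per well in liquid NGM in 96-well plates, generated from synchronized larvae on MYOB plates with E. coli OP50 at 25 °C for 48 h. They were treated with compound pinned to 60 µM final (0.6% v/v DMSO) and kept in sealed plates shaken at 200 rpm for 5 days at 20 °C.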

SMILES	proportion of mobile D. dipsaci (Ditylenchus dipsaci)	proportion of mobile C. elegans dauer larvae [1]
Cc1cc(OC(C)c2nc(-c3ccccn3)no2)ccc1Cl (stereo unspecified)	1	
COc1ccc(-c2noc(-c3ccc(C)cc3)n2)cc1	0.932	
COc1ccc(-c2nnc(SCC(=O)OCc3ccccc3)o2)cc1	1	
COc1ccc(-c2nnc(SCC(=O)Nc3ccc(Cl)cc3Cl)o2)cc1	1	1
Cc1cc(C)cc(NC(=O)CSc2nnc(-c3ccccc3)o2)c1	1	1
Cc1ccc(NC(=O)CSc2nnc(-c3ccncc3)o2)cc1Cl	1	1
O=C(CSc1nnc(-c2cccc(Br)c2)o1)c1ccccc1	0.714 (active)	
Clc1cccc(OCc2nc(-c3ccncc3)no2)c1	1	1
CCc1ccc(NC(=O)CSc2nnc(-c3ccco3)o2)cc1	1	
CCCOc1ccc(-c2ccc(-c3nc(-c4cccnc4)no3)cc2)cc1	1	
Cc1cccc(-c2noc(-c3ccccc3Cl)n2)c1	1	1
